PubChem BioAssay (NCI)
Compounds without any hit were thinned out: in the full panel of roughly 79,000, 15% have a hit. Activity calls are given as the source filed them. Rule as the data show it: active = growth inhibition above about 70%; inactive = the rest.

Assays:
[1] = NCI Yeast Anticancer Drug Screen. Data for the mlh1 rad18 strain (AID 175); settings: S. cerevisiae mlh1 rad18 strain growth inhibition, active compounds read high
Procedure, shortened: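 Yeast w/ defined DNA-repair lesions; compound exposure; growth vs vehicle controls → % inhibition.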

[2] = NCI Yeast Anticancer Drug Screen. Data for the rad18 strain (AID 177); settings: S. cerevisiae rad18 mutant growth inhibition, active compounds read high
Procedure, shortened: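 Readout: growth inhibition vs vehicle controls. Cells: genetically altered yeast strain, DNA repair defect.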

[3] = NCI Yeast Anticancer Drug Screen. Data for the wt1 strain (AID 149);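 also: 0% = growth of vehicle-treated wt1 cultures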; settings: S. cerevisiae wt1 strain (SPY 50644) growth inhibition, active compounds read high
Procedure, shortened: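 wt1 yeast, compound-treated; % growth inhibition vs vehicle control.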

[4] = NCI Yeast Anticancer Drug Screen. Data for the rad50EPP+ strain (AID 151);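 also: 0% = growth of vehicle-treated control cultures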; settings: S. cerevisiae rad50 mutant strain, active compounds read high
Procedure, shortened: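 Growth inhibition read against vehicle controls in rad50EPP+ yeast, a strain altered in DNA damage repair, after compound exposure.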

[5] = NCI Yeast Anticancer Drug Screen. Data for the rad50 strain (AID 155);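 also: 0% = growth of vehicle-only cultures of the same strain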; settings: S. cerevisiae rad50 strain growth inhibition, active compounds read high
Procedure, shortened: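 Genetically altered yeast (DNA repair pathway); compound treatment; growth inhibition vs vehicle ctrl.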

[6] = NCI Yeast Anticancer Drug Screen. Data for the mec2-1 strain (AID 157); settings: S. cerevisiae mec2-1 strain, active compounds read high
Procedure, shortened: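 Yeast mec2-1 mutant treated with compound. Readout: growth inhibition vs vehicle controls.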

[7] = NCI Yeast Anticancer Drug Screen. Data for the rad14 strain (AID 159);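 also: 0% = growth of vehicle-treated control cultures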; settings: S. cerevisiae rad14 strain growth inhibition, active compounds read high
Procedure, shortened: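 Test compounds were applied to a repair-deficient yeast strain. Its growth was then compared with that of cultures given vehicle alone, and inhibition was expressed relative to those controls.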

[8] = NCI Yeast Anticancer Drug Screen. Data for the sgs1 mgt1 strain (AID 161);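 also: 0% = growth of cultures given vehicle only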; settings: S. cerevisiae sgs1 mgt1 strain, active compounds read high
Procedure, shortened: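 Mutant yeast exposed to compound; growth scored against vehicle-only wells.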

[9] = NCI Yeast Anticancer Drug Screen. Data for the CLN2oe strain (AID 163);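 also: 0% = growth of vehicle-only control cultures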; settings: S. cerevisiae CLN2oe strain, active compounds read high
Procedure, shortened: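 Read-out: yeast growth inhibition, expressed relative to vehicle-only controls. The strain bears an engineered cell-cycle alteration.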

[10] = NCI Yeast Anticancer Drug Screen. Data for the cln2 rad14 strain (AID 165);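 also: 0% = growth equal to vehicle treated cultures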; settings: S. cerevisiae cln2 rad14 strain, active compounds read high
Procedure, shortened: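 cln2 rad14 yeast strain; compound exposure; growth inhibition read vs vehicle controls.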

[11] = NCI Yeast Anticancer Drug Screen. Data for the bub3 strain (AID 167); settings: S. cerevisiae bub3 mutant strain, active compounds read high
Procedure, shortened: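 Yeast carrying a defined mutation is treated with each compound, and growth is compared with that of vehicle-exposed cells to give inhibition.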

[12] = NCI Yeast Anticancer Drug Screen. Data for the wt2 strain (AID 169);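 also: 0% = growth of vehicle-treated yeast cultures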; settings: S. cerevisiae wt2 strain growth inhibition, active compounds read high
Procedure, shortened: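 Read-out: growth inhibition versus vehicle-treated control cultures after compound exposure of the yeast strain.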

[13] = NCI Yeast Anticancer Drug Screen. Data for the mlh1 strain (AID 171);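 also: 0% = growth of vehicle-treated control cultures of the same strain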; settings: S. cerevisiae mlh1 strain growth inhibition, active compounds read high
Procedure, shortened: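 Read-out: growth inhibition versus vehicle controls. Strain: engineered yeast with a defined DNA repair or cell cycle defect, compound-treated.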

[14] = NCI Yeast Anticancer Drug Screen. Data for the sgs1 strain (AID 173);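 also: 0% = growth of vehicle-only control cultures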; settings: S. cerevisiae sgs1 mutant, active compounds read high
Procedure, shortened: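 Read-out: yeast growth inhibition relative to vehicle controls, following compound exposure of a strain with a defined DNA repair/cell cycle alteration.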

[15] = at 5.0 µM (retest, dose inferred, filed as 0.5)
[16] = at 50.0 µM (retest, dose inferred, filed as 5.0)

Measured: growth inhibition

O=S(=O)(O)CC[S][Sn]([S]CCS(=O)(=O)O)([c]1ccccc1)[c]1ccccc1
inactive: [1]; [15] 43% | [2]; at 1.2 µM -2% | [2]; at 3.7 µM 43%
active: [1]; [16] 99% | [1]; at 50.0 µM 91.5% | [2]; at 11.0 µM 92% | [2]; at 33.0 µM 96% | [2]; at 100.0 µM 98%

O=c1oc(C(C(F)(F)F)C(F)(F)F)nc2ccccc12
active: [5]; [16] 72% | [6]; [16] 83% | [6]; at 50.0 µM 70.2% | [1]; [16] 88%
inactive: [3]; at 1.2 µM 4% | [3]; at 3.7 µM 24% | [3]; at 11.0 µM 20% | [3]; at 33.0 µM 23% | [3]; at 100.0 µM 27% | [4]; at 1.2 µM 22% | [4]; at 3.7 µM 30% | [4]; at 11.0 µM 35% | [4]; at 33.0 µM 43% | [4]; at 100.0 µM 51% | [5]; at 1.2 µM 33% | [5]; at 3.7 µM 27% | [5]; [15] 10% | [5]; at 11.0 µM 25% | [5]; at 33.0 µM 29% | [5]; at 50.0 µM 36.1% | [5]; at 100.0 µM 29% | [6]; at 1.2 µM 13% | [6]; at 3.7 µM 27% | [6]; [15] 7% | [6]; at 11.0 µM 23% | [6]; at 33.0 µM 29% | [6]; at 100.0 µM 34% | [7]; at 1.2 µM 16% | [7]; at 3.7 µM 21% | [7]; at 11.0 µM 26% | [7]; at 33.0 µM 29% | [7]; at 100.0 µM 42% | [8]; [15] -5% | [8]; [16] 12% | [8]; at 50.0 µM 12.7% | [9]; at 1.2 µM 18% | [9]; at 3.7 µM 12% | [9]; at 11.0 µM 26% | [9]; at 33.0 µM 1% | [9]; at 100.0 µM 15% | [10]; [15] 23% | [10]; [16] 33% | [10]; at 50.0 µM 12.3% | [11]; at 1.2 µM 3% | [11]; at 3.7 µM 13% | [11]; [15] -27% | [11]; at 11.0 µM 20% | [11]; at 33.0 µM -5% | [11]; [16] -6% | [11]; at 50.0 µM 16.6% | [11]; at 100.0 µM 15% | [12]; at 1.2 µM -3% | [12]; at 3.7 µM -5% | [12]; at 11.0 µM -7% | [12]; at 33.0 µM 2% | [12]; at 100.0 µM 32% | [13]; at 1.2 µM 16% | [13]; at 3.7 µM 12% | [13]; at 11.0 µM 17% | [13]; at 33.0 µM 20% | [13]; at 100.0 µM 32% | [14]; at 1.2 µM 26% | [14]; at 3.7 µM 39% | [14]; at 11.0 µM 40% | [14]; at 33.0 µM 43% | [14]; at 100.0 µM 46% | [1]; [15] 15% | [1]; at 50.0 µM 50.6% | [2]; at 1.2 µM 22% | [2]; at 3.7 µM 15% | [2]; at 11.0 µM 20% | [2]; at 33.0 µM 19% | [2]; at 100.0 µM 30%

[N-]=[N+]=NC1CC(n2ccc(=O)[nH]c2=O)OC1COC(c1ccccc1)(c1ccccc1)c1ccccc1 (centres undefined)
inactive: [3]; at 1.2 µM 1% | [3]; at 3.7 µM 4% | [3]; at 11.0 µM 11% | [4]; at 1.2 µM 1% | [4]; at 3.7 µM 0% | [4]; at 11.0 µM 0% | [4]; at 33.0 µM -2% | [4]; at 100.0 µM -7% | [5]; at 1.2 µM 1% | [5]; at 3.7 µM 3% | [5]; at 11.0 µM 48% | [5]; at 50.0 µM 41.8% | [6]; at 1.2 µM -3% | [6]; at 3.7 µM -1% | [6]; [15] 18% | [6]; at 11.0 µM 27% | [7]; at 1.2 µM 2% | [7]; at 3.7 µM 5% | [7]; at 11.0 µM 18% | [8]; [15] 15% | [8]; at 50.0 µM 50.5% | [9]; at 1.2 µM -4% | [9]; at 3.7 µM -4% | [9]; at 11.0 µM 26% | [10]; [15] 33% | [11]; at 1.2 µM 0% | [11]; at 3.7 µM -2% | [11]; [15] 8% | [11]; at 11.0 µM 15% | [12]; at 1.2 µM 0% | [12]; at 3.7 µM -1% | [12]; at 11.0 µM 23% | [13]; at 1.2 µM 0% | [13]; at 3.7 µM 2% | [13]; at 11.0 µM 25% | [14]; at 1.2 µM 0% | [14]; at 3.7 µM 2% | [14]; at 11.0 µM 17% | [1]; at 50.0 µM 50.6% | [2]; at 1.2 µM 3% | [2]; at 3.7 µM 13% | [2]; at 11.0 µM 52%
active: [3]; at 33.0 µM 89% | [3]; at 100.0 µM 91% | [5]; [15] 76% | [5]; at 33.0 µM 93% | [5]; [16] 82% | [5]; at 100.0 µM 83% | [6]; at 33.0 µM 86% | [6]; [16] 79% | [6]; at 50.0 µM 89.7% | [6]; at 100.0 µM 85% | [7]; at 33.0 µM 77% | [7]; at 100.0 µM 81% | [8]; [16] 80% | [9]; at 33.0 µM 89% | [9]; at 100.0 µM 80% | [10]; [16] 81% | [10]; at 50.0 µM 88.9% | [11]; at 33.0 µM 85% | [11]; [16] 76% | [11]; at 50.0 µM 89.8% | [11]; at 100.0 µM 83% | [12]; at 33.0 µM 81% | [12]; at 100.0 µM 80% | [13]; at 33.0 µM 71% | [13]; at 100.0 µM 77% | [14]; at 33.0 µM 84% | [14]; at 100.0 µM 86% | [1]; [15] 74% | [1]; [16] 86% | [2]; at 33.0 µM 94% | [2]; at 100.0 µM 87%
